This passage reports z-score and composite z-score results from PubChem BioAssay.

Assay [1] in a line: compound effects on lung adenocarcinoma cell viability – A549, calcein-AM fluorescence, 48 h, basal, profiling panel (AID 1162). Further: test concentration not given here. Particulars: higher = more signal.
The nature of assay [2]: compound effects on differentiated 3T3-L1 adipocyte viability – cell-based, 3T3-L1 adipocytes, calcein-AM fluorescence, 48 h, basal, profiling panel (AID 1163). Further: test concentration not given here. Particulars: 3T3-L1 adipocytes viability, higher = more signal.
The nature of assay [3]: compound effects on hepatocellular carcinoma cell viability – HepG2, calcein-AM fluorescence, 48 h, basal, profiling panel (AID 1164). Further: test concentration not given here. To be noted: higher = more signal.
A short description of assay [4]: compound effects on multiple myeloma cell viability – MM1S, calcein-AM fluorescence, 48 h, basal, profiling panel (AID 1165).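 Further: viability of MM1S multiple myeloma cells under basal unstimulated conditions; test concentration not given here.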 Particulars: higher = more signal.
Assay [5] is described as follows: calcein-AM signal in unstimulated myeloma cells – cell-based, calcein-AM fluorescence, 48 h, PK04 Diversity Set, profiling panel (AID 1166).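 Further: cells grown under basal conditions without added stimulus; test concentration not given here.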 Particulars: RPMI8226 myeloma viability, higher = more signal.
A short description of assay [6]: JC-1 mitochondrial signal, unstimulated HepG2 cells – cell-based, JC-1 fluorescence, 24 h, 100 nL compound, profiling panel (AID 1167). Further: test concentration not given here. Particulars: HepG2 mitochondrial potential, higher = more signal.
A short description of assay [7]: JC-1 mitochondrial signal, unstimulated adipocytes – cell-based, JC-1 fluorescence, 3T3-L1 adipocytes, 24 h, 100 nL compound, profiling panel (AID 1168). Further: test concentration not given here. Particulars: JC-1 mitochondrial fluorescence, higher = more signal, called active from +8 up or from −8 down.
Assay [8] in a line: JC-1 mitochondrial signal, unstimulated myeloma cells – cell-based, JC-1 fluorescence, RPMI8226, 24 h, 100 nL compound, profiling panel (AID 1169). Further: test concentration not given here. Particulars: JC-1 mitochondrial potential fluorescence, higher = more signal.
Assay [9] in a line: JC-1 mitochondrial signal, unstimulated MM1S myeloma – cell-based, JC-1 fluorescence, 24 h, 100 nL compound, profiling panel (AID 1170). Further: test concentration not given here. To be noted: MM1S mitochondrial potential, higher = more signal.
The nature of assay [10]: resazurin metabolic signal in A549 cells – cell-based, resazurin fluorescence, 24 h, PK04 Diversity Set, profiling panel (AID 1171). Further: test concentration not given here. Particulars: A549 viability, higher = more signal, called active from +8 up or from −8 down. A general note: Resazurin is reduced to fluorescent resorufin, in cell work by metabolically active cells.
Assay [11] in a line: resazurin metabolic signal in HepG2 cells – cell-based, resazurin fluorescence, 24 h, PK04 Diversity Set, profiling panel (AID 1172). Further: test concentration not given here. Particulars: HepG2 viability, higher = more signal.
The nature of assay [12]: budding yeast growth changes without added modifier – OD600, strain BY4716, 24 h, basal condition, primary screen (AID 1173). Particulars: S. cerevisiae BY4716 growth, OD600, 24 h; higher = more signal, called active from +8 up or from −8 down.
Assay [13] can be described thus: viability profiling in MM1S myeloma cells – cell-based, resazurin fluorescence, basal, 24 h, PK04 Diversity Set, profiling panel (AID 1174). Further: test concentration not given here. Particulars: higher = more signal, called active from +8 up or from −8 down.
Assay [14] deals with Dihydroorotate dehydrogenase (quinone), mitochondrial (Plasmodium falciparum (isolate 3D7)) (UniProt Q08210). The experiment in a line: inhibition of P. falciparum DHODH – biochemical, C-terminal His tag, absorbance 600 nm, primary screen (AID 1175).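 Further: recombinant parasite enzyme with a five histidine tag at its C terminus; test concentration not given here.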 To be noted: PfDHODH enzyme, DCIP absorbance 600 nm; higher = more signal, called active from +8 up or from −8 down.
Assay [15] in a line: inhibition of PAO1 biofilm formation – strain PAO1, LB-PBS medium, absorbance 600 nm, primary screen (AID 1176). Further: test concentration not given here. To be noted: P. aeruginosa PAO1 growth/biofilm, A600, 12 h; higher = more signal.
A short description of assay [16]: growth modulation of vineyard yeast isolate – strain RM11-1a, OD600, basal, 24 h, primary screen (AID 1177).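 Further: cultures grown under basal conditions with no added stressor; test concentration not given here.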 To be noted: S. cerevisiae RM11-1a growth, OD600, 24 h; higher = more signal, called active from +8 up or from −8 down.
Assay [17] in a line: growth of efflux-deficient E. coli DRC39 – strain DRC39, OD650, 24 h, E. coli filamentation inducers, primary screen (AID 1178).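 Further: growth measured as culture turbidity by optical density at 650 nm; test concentration not given here.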 Particulars: E. coli DRC39 acrAB, higher = more signal, called active from +8 up or from −8 down.
Assay [18] is described as follows: growth of efflux-deficient E. coli DRC39 – strain DRC39, OD650, 48 h, E. coli filamentation inducers, primary screen (AID 1179).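 Further: screen aims at cell division blockers that make cells filament.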 Particulars: E. coli DRC39 delta-acrAB growth, higher = more signal, called active from +8 up or from −8 down.
Assay [19] is described as follows: viability profiling in RPMI8226 myeloma cells – cell-based, resazurin fluorescence, basal, 24 h, PK04 Diversity Set, profiling panel (AID 1180).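 Further: RPMI8826 multiple myeloma cell line at 5000 cells per well; test concentration not given here.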 To be noted: higher = more signal.
Assay [20] deals with E3 ubiquitin-protein ligase XIAP (Homo sapiens) (UniProt P98170). The experiment in a line: small molecules binding XIAP protein – biophysical, small-molecule microarray, fluorescence 635 nm, primary screen (AID 1181).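 Further: score merges 667 nm emission and signal to noise over triplicate slides.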 Particulars: higher = more signal.

Calls of active or inactive are those of the source. Unless noted, how the calls were made is not given here.

Sequence of Dihydroorotate dehydrogenase (quinone), mitochondrial (Plasmodium falciparum (isolate 3D7)) (Q08210 whole entry, looked up): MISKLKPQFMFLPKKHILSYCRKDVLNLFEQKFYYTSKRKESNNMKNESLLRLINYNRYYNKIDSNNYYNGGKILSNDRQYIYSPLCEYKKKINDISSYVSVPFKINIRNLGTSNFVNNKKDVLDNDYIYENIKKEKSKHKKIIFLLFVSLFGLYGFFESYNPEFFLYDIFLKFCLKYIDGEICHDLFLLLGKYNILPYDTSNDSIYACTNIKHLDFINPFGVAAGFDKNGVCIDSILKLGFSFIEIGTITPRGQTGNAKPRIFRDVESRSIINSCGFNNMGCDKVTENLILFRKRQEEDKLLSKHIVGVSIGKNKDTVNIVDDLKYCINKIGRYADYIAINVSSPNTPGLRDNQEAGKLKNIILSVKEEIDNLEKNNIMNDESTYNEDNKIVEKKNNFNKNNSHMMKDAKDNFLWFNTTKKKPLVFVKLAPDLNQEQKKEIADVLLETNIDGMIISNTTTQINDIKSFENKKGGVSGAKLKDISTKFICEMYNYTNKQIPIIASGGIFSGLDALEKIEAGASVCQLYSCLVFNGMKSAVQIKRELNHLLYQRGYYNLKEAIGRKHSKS
Sequence of E3 ubiquitin-protein ligase XIAP (Homo sapiens) (P98170 whole entry, looked up): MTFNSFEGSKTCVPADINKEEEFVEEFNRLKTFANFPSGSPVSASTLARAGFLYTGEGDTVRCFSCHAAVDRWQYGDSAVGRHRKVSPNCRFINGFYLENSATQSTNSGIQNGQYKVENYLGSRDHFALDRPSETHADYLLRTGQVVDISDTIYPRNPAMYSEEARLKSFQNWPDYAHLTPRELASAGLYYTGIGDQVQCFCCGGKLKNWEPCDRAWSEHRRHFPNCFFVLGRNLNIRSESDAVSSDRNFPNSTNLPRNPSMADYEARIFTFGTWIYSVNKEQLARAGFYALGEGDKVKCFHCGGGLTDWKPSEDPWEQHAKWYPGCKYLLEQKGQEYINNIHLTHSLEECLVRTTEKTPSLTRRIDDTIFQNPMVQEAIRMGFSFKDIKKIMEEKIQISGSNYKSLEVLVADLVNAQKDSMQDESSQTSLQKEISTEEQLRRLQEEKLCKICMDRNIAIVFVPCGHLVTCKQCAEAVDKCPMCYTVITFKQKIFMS

Turning to `C=CCC(OC(C)=O)[C@@H]1[C@@H](N(Cc2ccc(-c3ccccc3)cc2)C(=O)Cc2ccc(F)cc2)c2cc(OCCCO)ccc2N1C(=O)c1ccc2ccccc2n1` (stereo not given in full), the z-score was 1.07 in assay [1]; 0.203 in assay [2]; 1.14 in assay [3]; -2.11 in assay [4]; 0.246 in [5]; 2.97 in assay [6]. Also, the z-score in assay [7] was 0.25 (inactive); in assay [8], -0.359; in [9] it was 1.7; in assay [10], 1.37 (inactive); in [11], 1.29; in assay [12], -0.186 (inactive). In addition, the z-score in assay [13] is 1.08 (inactive); in assay [15], -0.619 (inactive); in [16] it was -0.452 (inactive); in [17], 0.918 (inactive); in assay [18] it was 0.761 (inactive); in [19], 0.893. The values for the composite z-score in [14] and in [20] were -0.203 (inactive) and 0.103, respectively.
Regarding `CC(C)C(=C=CC[C@H](O)c1ccccc1OCCO)C[C@H](O)c1ccccn1`, the z-score was 0.82 in assay [1]; -0.27 in assay [2]; 1.33 in assay [3]; 0.198 in assay [4]; 0.0964 in assay [5]; 0.714 in assay [6]. Moreover, the z-score in [7] was 0.085 (inactive); in assay [8], -0.332; in assay [9], -1.3; in assay [10], -0.607 (inactive); in assay [11], 0.644; in [12], -0.669 (inactive). Also, the z-score in [13] is 0.34 (inactive); in [15] it was 0.4 (inactive); in [16], 0.398 (inactive); in assay [17], 0.762 (inactive); in assay [18], 0.577 (inactive); in assay [19], 0.285. Also, the composite z-score in [14] was -3.95 (inactive); in assay [20] it was -0.226.
Consider `CCC(CC)C(O)C1C=CC2C(=O)N(c3ccccc3)C(=O)C2N1Nc1ccc(C#N)cc1` (stereo not given), for which the z-score is 0.313 in assay [1]; -0.534 in assay [2]; -0.136 in assay [3]; 0.436 in assay [4]; -0.452 in assay [5]; -1.03 in assay [6]. Besides, the z-score in [7] is -1.29 (inactive); in assay [8], -0.659; in assay [9], -0.0284; in assay [10] it was 0.158 (inactive); in [11], -0.813; in assay [12] it was -0.174 (inactive). The z-score in [13] was -0.253 (inactive); in [15] it was 1.55 (inactive); in [16], -0.358 (inactive); in assay [17], -0.698 (inactive); in assay [18] it was 0.133 (inactive); in assay [19] it was -0.308. Besides, the results for the composite z-score in assay [14] and in assay [20] were -1.69 (inactive) and -0.101, respectively.
For the compound `O=C(CCN1CCOCC1)c1cccc(O)c1`, the z-score in [1] was 0.867; in assay [2] it was 0.75; in [3] it was -0.891; in assay [4], -3.16; in [5], -1.74; in [6], 0.109. The z-score in [7] is -0.163 (inactive); in assay [8], -0.0964; in [9] it was -2.97; in [10] it was 0.36 (inactive); in assay [11], 1.19; in assay [12], -0.804 (inactive). For the same compound, the z-score is -1.43 (inactive) in [13]; -0.407 (inactive) in assay [15]; -1.07 (inactive) in [16]; 0.251 (inactive) in [17]; 0.737 (inactive) in [18]; -1.6 in assay [19]. Also, the results for the composite z-score in assay [14] and in [20] were -1.44 (inactive) and 0.226, respectively.
Consider `C=CCNC(=O)[C@@H]1[C@H]2C(=O)O[C@H](c3ccccc3)[C@H](c3ccccc3)N2[C@H](c2ccc(OCCO)cc2)[C@@]12C(=O)Nc1ccccc12`, for which the z-score in assay [1] was 1.66; in assay [2], 1.59; in assay [3], 0.521; in [4] it was 0.491; in assay [5], 0.0581; in [6] it was -0.912. Besides, the z-score was 1.01 (inactive) in assay [7]; -0.725 in assay [8]; 0.224 in assay [9]; -0.0995 (inactive) in assay [10]; 0.61 in [11]; -1.67 (inactive) in [12]. The z-score was -0.0761 (inactive) in assay [13]; 3.15 (inactive) in assay [15]; -0.412 (inactive) in [16]; 1.34 (inactive) in [17]; 0.548 (inactive) in [18]; -0.0855 in assay [19]. In addition, the results for the composite z-score in assay [14] and in [20] were -2.04 (inactive) and 0.0192, respectively.
Take `C=CCC(OC(C)=O)[C@@H]1[C@@H](N(Cc2cccc3ccccc23)C(=O)c2ccc(C)cc2)c2cc(OCCCO)ccc2N1C(=O)Cc1ccc(OC)cc1` (stereo not given in full): the z-score is 1.77 in assay [1]; 1.14 in assay [2]; 1.97 in assay [3]; 0.621 in [4]; 0.943 in assay [5]; 1.77 in assay [6]. In addition, the z-score in assay [7] was 0.696 (inactive); in assay [8], 0.594; in assay [9], -0.596; in assay [10], 0.69 (inactive); in [11], 1.36; in assay [12], -2.29 (inactive). For the same compound, the z-score in assay [13] was 0.641 (inactive); in assay [15], 0.0186 (inactive); in [16] it was -1.25 (inactive); in [17], 1.59 (inactive); in assay [18], 1.98 (inactive); in assay [19], -0.203. Moreover, the composite z-score was -1.6 (inactive) in [14] and -0.086 in assay [20].
Regarding `C=CCNC(=O)[C@@H]1[C@H]2C(=O)O[C@H](c3ccccc3)[C@H](c3ccccc3)N2[C@H](c2ccccc2OCCO)[C@@]12C(=O)Nc1ccc(C#CC3=CCCCC3)cc12`, the z-score in assay [1] was -1.77; in assay [2], 1.98; in [3], -2.85; in assay [4], -3.09; in assay [5] it was -3.42; in [6], -1.79. The z-score in assay [7] was 2.32 (inactive); in [8], -0.853; in assay [9] it was -1.17; in assay [10], -1.49 (inactive); in assay [11], -1.55; in [12], 0.556 (inactive). Also, the z-score in assay [13] was -2.61 (inactive); in assay [15], 1.55 (inactive); in assay [16] it was 1.78 (inactive); in assay [17], -0.125 (inactive); in assay [18] it was -0.353 (inactive); in [19], -5. Further, the values for the composite z-score in assay [14] and in [20] were 0.496 (inactive) and 0.0593, respectively.
In the case of `Cc1ccc([C@H]2[C@H](C(=O)O)[C@H](Sc3ccccc3)[C@@H](C(C)C)N2S(=O)(=O)c2ccc(C)cc2)cc1`, the z-score in [1] was -0.74; in assay [2], -0.594; in assay [3], -0.447; in assay [4] it was -0.0237; in [5], -0.802; in assay [6] it was -1.63. The z-score was 0.327 (inactive) in assay [7]; -0.199 in [8]; -0.437 in assay [9]; -0.064 (inactive) in assay [10]; -1.15 in [11]; -0.138 (inactive) in assay [12]. Moreover, the z-score in assay [13] was -0.498 (inactive); in assay [15], 0.0362 (inactive); in [16] it was -0.528 (inactive); in [17], -1.44 (inactive); in assay [18], -0.292 (inactive); in assay [19], -1.39. Further, the composite z-score in [14] is 0.184 (inactive); in [20] it was 0.603.
